Consider eleven compounds from ChEMBL document CHEMBL3988442, “University of Dundee, Small-Polar-MMV Screening Library” (2021).

Design in all cases: scale not given: direction of the effect not stated beside the values
For assay [1], the target named is Protein translocase subunit SecA (Escherichia coli (strain K12)) (UniProt P10408). Briefly: Assay to Identify E. coli SecA ATPase Inhibitors. Conditions: 30 µM. It is filed as functional.
In assay [2] the target is T1, Ubiquitin-activating enzyme e1, putative (Leishmania donovani (strain BPK282A1)) (UniProt E9BSI1).
T1 sequence (whole entry): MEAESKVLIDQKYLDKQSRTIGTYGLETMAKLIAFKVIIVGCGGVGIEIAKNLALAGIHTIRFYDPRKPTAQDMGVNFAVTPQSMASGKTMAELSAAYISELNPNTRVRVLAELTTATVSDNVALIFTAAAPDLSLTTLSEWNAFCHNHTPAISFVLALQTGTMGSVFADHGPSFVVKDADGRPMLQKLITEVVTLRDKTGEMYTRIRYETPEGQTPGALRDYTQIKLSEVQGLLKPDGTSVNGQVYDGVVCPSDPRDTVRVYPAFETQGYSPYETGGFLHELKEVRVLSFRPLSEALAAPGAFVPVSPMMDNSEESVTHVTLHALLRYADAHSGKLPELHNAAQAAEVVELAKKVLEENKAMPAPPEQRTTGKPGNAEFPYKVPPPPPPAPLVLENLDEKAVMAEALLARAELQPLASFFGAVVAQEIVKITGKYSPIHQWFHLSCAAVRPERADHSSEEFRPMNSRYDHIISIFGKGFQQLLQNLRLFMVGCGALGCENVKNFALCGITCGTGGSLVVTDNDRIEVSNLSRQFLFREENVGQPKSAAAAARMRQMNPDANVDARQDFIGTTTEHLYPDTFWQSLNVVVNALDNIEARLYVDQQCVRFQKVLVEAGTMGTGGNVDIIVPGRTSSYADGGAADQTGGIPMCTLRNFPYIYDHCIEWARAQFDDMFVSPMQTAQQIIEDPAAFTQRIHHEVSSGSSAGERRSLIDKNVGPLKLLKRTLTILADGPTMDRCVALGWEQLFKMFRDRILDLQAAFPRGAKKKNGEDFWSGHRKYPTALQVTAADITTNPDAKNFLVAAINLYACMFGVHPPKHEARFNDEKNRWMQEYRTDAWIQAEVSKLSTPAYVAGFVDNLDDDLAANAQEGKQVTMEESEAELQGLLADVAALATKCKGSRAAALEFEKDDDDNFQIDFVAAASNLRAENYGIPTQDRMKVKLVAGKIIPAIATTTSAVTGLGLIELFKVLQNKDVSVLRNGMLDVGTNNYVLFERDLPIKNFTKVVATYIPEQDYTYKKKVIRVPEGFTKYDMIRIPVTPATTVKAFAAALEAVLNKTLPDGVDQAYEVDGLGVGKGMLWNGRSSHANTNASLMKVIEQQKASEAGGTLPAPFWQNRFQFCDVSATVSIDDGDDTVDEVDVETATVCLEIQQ
Briefly: Leishmania donovani Ubiquitin Activating Enzyme (LdE1). The class given is functional. Conditions: 30 µM.

Assay [3] deals with AMP-activated protein kinase, AMPK (Homo sapiens) (UniProt P54646+O43741+P54619+Q9UGJ0+Q9Y478+Q13131+Q9UGI9). Briefly: AMP-dependent Kinase enzyme assay. An in vitro enzyme assay that detects ADP turnover that is directly proportional to AMPK activity. This uses naive AMPK that is activated during the assay with MK-8722. The class given is functional. As to conditions: 30 µM.

Assay [4] deals with Sialic acid-binding Ig-like lectin 9 (Homo sapiens) (UniProt Q9Y336). Briefly: Hs-Siglec9 ALPHAscreen SOP 20170721. Conditions: 10 µM. In general terms: In Alpha technology, singlet oxygen from a donor bead excites a nearby acceptor bead.
Another assay deals with Trypanosoma cruzi. As to the kind of experiment: Trypanosoma cruzi phosphomannomutase and mannose-1-phosphate guanylyltransferase assay. The class given is functional. Conditions: 10 µM.
Assay [5] has as its target T2, Arginase-2, mitochondrial (Homo sapiens) (UniProt P78540).
T2 sequence (whole entry): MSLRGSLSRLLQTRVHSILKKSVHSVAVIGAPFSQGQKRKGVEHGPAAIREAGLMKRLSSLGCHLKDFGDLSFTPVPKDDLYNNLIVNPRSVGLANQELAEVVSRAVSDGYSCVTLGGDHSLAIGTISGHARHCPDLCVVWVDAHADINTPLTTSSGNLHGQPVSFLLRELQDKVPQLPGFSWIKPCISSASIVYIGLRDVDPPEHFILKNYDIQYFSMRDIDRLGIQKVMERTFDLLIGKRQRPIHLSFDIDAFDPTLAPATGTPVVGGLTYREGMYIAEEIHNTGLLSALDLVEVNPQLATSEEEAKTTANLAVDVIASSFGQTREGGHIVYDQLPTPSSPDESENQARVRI
As to the kind of experiment: in vitro enzyme assay to detect the production of urea directly proportional to the activity of Arginase II. Note: in the data most compounds retested in dose-response had high values. It is filed as functional.

Assay [6] addresses T3, Proteasome subunit beta (Trypanosoma cruzi) (UniProt O96673).
T3 sequence (whole entry): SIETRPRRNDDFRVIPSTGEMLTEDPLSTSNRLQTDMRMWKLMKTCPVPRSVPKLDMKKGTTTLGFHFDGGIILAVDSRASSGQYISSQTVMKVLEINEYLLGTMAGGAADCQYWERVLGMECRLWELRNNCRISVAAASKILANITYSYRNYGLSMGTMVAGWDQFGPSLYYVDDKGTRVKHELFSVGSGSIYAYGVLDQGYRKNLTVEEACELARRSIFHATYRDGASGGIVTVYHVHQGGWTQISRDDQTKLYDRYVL
Briefly: Trypanosoma cruzi proteasome chymotrypsin-like activity (TcProtChymo) assay. Note: in the data most compounds retested in dose-response had high values. It is filed as functional. As to conditions: 9.37 µM.

The species named for a further assay is Homo sapiens. Briefly: To identify inhibition of the IFN signalling (Jak-Stat) pathway via expression of an eGFP reporter gene under the control of an IFN-stimulated response element (ISRE) containing MxA promoter. It is filed as functional. Conditions: 30 µM.
Assay [7] has as its target T4, Tyrosyl-tRNA synthetase, putative (Trypanosoma cruzi (strain CL Brener)) (UniProt Q4DSP6).
T4 sequence (whole entry): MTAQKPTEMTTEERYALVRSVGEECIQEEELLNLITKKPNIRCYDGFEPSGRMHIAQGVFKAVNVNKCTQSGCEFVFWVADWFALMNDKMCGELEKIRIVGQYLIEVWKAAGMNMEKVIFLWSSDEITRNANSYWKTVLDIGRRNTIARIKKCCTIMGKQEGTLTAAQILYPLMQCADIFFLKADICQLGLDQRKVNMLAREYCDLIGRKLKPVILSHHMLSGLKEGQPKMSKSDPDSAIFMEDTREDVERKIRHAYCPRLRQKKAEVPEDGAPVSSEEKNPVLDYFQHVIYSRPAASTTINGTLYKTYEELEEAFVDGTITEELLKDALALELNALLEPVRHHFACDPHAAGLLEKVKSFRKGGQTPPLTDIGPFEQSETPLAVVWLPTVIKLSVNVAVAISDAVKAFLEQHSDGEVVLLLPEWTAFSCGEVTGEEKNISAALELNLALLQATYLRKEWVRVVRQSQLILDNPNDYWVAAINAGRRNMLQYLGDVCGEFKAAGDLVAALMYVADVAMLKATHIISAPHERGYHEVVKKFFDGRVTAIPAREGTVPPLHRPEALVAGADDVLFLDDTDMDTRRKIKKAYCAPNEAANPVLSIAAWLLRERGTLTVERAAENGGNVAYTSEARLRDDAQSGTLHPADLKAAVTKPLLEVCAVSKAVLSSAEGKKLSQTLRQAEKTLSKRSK
As to the kind of experiment: Trypanosoma cruzi tyrosyl tRNA synthetase (TcYRS) _High Tyrosine SOP. Note: in the data most compounds retested in dose-response had high values. It is filed as functional. As to conditions: 30 µM.

For assay [8], the target named is T4, Tyrosyl-tRNA synthetase, putative (Trypanosoma cruzi (strain CL Brener)). Briefly: Trypanosoma cruzi tyrosyl tRNA synthetase (TcYRS) SOP. The class given is functional. As to conditions: 30 µM.
Assay [9] has as its target Chromo domain-containing protein 1 (Saccharomyces cerevisiae (strain ATCC 204508 / S288c) (Baker's yeast)) (UniProt P32657). Briefly: ScCHD-1 Enzyme Inhibition Assay. Note: in the data most compounds retested in dose-response had high values. As to conditions: 30 µM. The class given is functional.
The subject of a further assay is N/A. As to the kind of experiment: Trypanosoma cruzi proteasome luciferase counter-screen. As to conditions: 9.37 µM. The class given is functional. (Counterscreens check selectivity or assay interference.)

“And” between values parts separate entries of the source, which are not always exact repeats. Equal entries are not always repeated. For part of these data: Entries with a potency or affinity are not part of this list.

Sequence of Sialic acid-binding Ig-like lectin 9 (Homo sapiens) (Q9Y336 whole entry): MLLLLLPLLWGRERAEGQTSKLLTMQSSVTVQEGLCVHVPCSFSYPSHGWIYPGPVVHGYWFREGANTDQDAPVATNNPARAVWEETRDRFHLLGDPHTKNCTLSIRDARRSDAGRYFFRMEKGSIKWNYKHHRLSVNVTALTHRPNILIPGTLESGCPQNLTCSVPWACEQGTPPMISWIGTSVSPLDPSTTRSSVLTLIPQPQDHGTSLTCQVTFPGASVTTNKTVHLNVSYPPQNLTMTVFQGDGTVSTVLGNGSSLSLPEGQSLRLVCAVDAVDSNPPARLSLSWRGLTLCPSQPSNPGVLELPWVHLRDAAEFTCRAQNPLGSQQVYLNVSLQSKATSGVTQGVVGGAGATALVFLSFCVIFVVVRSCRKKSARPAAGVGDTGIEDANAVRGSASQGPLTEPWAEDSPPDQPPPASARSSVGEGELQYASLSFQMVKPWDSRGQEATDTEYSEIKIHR
Sequence of Chromo domain-containing protein 1 (Saccharomyces cerevisiae (strain ATCC 204508 / S288c) (Baker's yeast)) (P32657 whole entry, the tested form may be a part): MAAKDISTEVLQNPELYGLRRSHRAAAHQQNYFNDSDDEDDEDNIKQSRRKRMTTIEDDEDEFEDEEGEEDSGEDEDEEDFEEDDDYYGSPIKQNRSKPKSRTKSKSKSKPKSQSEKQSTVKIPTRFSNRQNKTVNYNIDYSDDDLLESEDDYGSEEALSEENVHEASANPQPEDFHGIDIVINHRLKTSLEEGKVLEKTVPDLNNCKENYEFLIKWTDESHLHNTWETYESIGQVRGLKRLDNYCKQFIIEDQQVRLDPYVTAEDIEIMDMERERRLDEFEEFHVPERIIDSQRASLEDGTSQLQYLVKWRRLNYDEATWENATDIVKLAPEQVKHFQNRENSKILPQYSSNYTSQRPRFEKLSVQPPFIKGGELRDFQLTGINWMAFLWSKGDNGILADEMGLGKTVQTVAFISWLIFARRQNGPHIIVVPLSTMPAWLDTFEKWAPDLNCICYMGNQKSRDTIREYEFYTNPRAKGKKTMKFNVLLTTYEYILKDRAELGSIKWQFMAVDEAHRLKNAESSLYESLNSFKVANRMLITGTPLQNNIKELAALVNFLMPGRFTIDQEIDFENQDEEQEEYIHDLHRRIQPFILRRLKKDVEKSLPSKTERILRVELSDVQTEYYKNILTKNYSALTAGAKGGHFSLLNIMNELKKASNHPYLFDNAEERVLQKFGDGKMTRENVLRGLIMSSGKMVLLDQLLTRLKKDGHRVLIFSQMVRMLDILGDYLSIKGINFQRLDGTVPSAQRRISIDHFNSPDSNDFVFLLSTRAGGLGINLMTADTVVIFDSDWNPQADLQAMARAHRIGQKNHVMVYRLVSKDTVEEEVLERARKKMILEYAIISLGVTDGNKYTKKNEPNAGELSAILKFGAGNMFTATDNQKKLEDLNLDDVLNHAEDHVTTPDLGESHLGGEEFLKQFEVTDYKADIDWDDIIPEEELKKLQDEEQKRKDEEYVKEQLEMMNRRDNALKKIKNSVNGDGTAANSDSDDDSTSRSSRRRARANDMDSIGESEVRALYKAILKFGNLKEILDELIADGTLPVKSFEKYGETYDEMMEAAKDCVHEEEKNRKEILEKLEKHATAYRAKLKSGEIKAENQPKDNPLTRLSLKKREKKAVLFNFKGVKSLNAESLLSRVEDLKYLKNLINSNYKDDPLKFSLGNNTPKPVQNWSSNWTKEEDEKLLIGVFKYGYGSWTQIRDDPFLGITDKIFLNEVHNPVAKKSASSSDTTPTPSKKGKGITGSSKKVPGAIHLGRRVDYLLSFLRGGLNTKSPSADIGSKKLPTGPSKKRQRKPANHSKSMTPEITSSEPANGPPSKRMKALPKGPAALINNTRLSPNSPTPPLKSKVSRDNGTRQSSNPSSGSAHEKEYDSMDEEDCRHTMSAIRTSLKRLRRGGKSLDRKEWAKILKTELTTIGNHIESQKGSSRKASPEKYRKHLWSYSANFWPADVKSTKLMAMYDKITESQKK
Sequence of Protein translocase subunit SecA (Escherichia coli (strain K12)) (P10408 whole entry): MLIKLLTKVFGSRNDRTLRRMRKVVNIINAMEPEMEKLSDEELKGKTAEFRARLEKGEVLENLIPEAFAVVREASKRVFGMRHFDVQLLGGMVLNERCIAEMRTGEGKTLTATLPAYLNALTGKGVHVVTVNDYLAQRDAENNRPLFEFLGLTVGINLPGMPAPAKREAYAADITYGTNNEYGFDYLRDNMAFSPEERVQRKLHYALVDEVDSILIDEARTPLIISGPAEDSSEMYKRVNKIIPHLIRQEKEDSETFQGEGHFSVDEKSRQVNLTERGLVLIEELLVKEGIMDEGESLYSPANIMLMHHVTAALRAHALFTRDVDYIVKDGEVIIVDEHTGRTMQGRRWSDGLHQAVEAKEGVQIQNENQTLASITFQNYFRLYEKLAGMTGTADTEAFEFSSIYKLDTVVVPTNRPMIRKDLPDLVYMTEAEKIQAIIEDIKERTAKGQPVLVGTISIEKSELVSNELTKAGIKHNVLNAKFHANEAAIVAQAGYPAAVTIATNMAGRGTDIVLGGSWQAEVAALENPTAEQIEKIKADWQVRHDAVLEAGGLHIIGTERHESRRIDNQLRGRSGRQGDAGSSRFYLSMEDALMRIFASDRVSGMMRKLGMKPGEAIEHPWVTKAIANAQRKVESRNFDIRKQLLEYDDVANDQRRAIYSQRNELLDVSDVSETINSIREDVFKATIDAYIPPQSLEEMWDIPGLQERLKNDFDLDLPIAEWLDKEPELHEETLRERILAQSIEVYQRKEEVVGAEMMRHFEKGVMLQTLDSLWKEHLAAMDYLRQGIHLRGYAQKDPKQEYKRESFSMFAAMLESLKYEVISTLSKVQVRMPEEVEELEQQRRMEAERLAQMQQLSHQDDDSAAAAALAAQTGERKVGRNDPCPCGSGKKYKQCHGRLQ

As for `FC(F)(F)Cc1noc(CN2CCCC2c2noc(C3CC3)n2)n1` (configuration not stated), the Percent Effect was -1.65% in assay [1]; 13.5% in assay [2]; -5.95% in [3]; 4.29% in assay [4]; 4.06% in the assay on Trypanosoma cruzi; -10.8% in assay [5] (33.3 µM). Further, the Percent Effect in assay [6] was 5.59%; in the assay listed under Homo sapiens it was 7.37%; in assay [7], 7.39%; in [8], 23.5%; in assay [9], -9.28%.
With `COc1ccc(F)cc1C(C)NC(=O)c1nnc(C)s1` (configuration not stated), the Percent Effect was -4.77% in assay [1]; -2.7% in assay [2]; 0.954% in assay [3]; -9.5% in [4]; -2.05% in the assay with Trypanosoma cruzi; 0.248% in [5] (33.3 µM). Further, the Percent Effect is -4.89% in [6]; -14.3% in the assay filed under Homo sapiens; -3.23% in assay [7]; -1.24% in assay [8]; 3.82% in [9].
On to `CN1CCN(C2CCN(CC(=O)NCC(F)(F)F)CC2)C1=O`, for which the Percent Effect is -6.45% in assay [1]; 15.2% in [2]; -9.09% in assay [3]; 10.9% in assay [4]; 7.46% in the assay on Trypanosoma cruzi; -3.8% in assay [5] (33.3 µM). Further, the Percent Effect in [6] was 5.32%; in the assay listed under Homo sapiens, -11.8%; in [7], 3.45%; in [8], 13.9%; in assay [9], -3.32%.
For `COc1cnc(C2(O)CCN(C(=O)c3cccnc3)CC2)c(OC)n1`, the Percent Effect in assay [1] was -4.3%; in assay [2], 4.05%; in assay [3] it was 11.7%; in assay [4], 7.31%; in the assay on Trypanosoma cruzi, -1.78%; in assay [5] (33.3 µM), -0.696%. For the same compound, the Percent Effect in assay [6] is -0.156%; in the assay filed under Homo sapiens it was -1.41%; in [7], 5.38%; in [8], 6.49%; in assay [9], -4.19%.
As for `CCOCC1CN(S(C)(=O)=O)Cc2cnn(CC3CCOCC3)c21` (configuration not stated), the Percent Effect in assay [1] was -3.9%; in assay [2] it was 1.3%; in assay [4], -0.726%; in the assay with Trypanosoma cruzi it was -5.94%; in assay [5] (33.3 µM) it was -5.26%; in [6], 10.5%. The Percent Effect in the assay filed under Homo sapiens is 0.606%; in assay [7], 3.68%; in assay [8] it was 12.8%; in assay [9], -2.94%.
In the case of `Cn1ccc(C(=O)NCc2cccc(CN3CCCC3)c2)cc1=O`, the Percent Effect was -1.76% in [1]; 20.8% in [2]; 0.574% in assay [4]; 2.05% in the assay with Trypanosoma cruzi; -6.35% in [5] (33.3 µM); 19.2% and 18.4% and 34% in assay [6]. The Percent Effect in the assay on N/A is 12% and 8.64%; in the assay filed under Homo sapiens, -14.3%; in assay [7] it was 11.8%; in assay [8], 30.6%; in assay [9], -13%.
Take `CCNC(=O)c1ccnc(NCC2COc3cc(OC)ccc3C2)c1` (configuration not stated): the Percent Effect is -6.93% in [1]; 5.41% in assay [2]; 2.93% in [4]; -3.78% with Trypanosoma cruzi; 0.54% in assay [5] (30 µM); -1.05% in assay [5] (33.3 µM). Moreover, the Percent Effect in assay [6] was 23.6%; in the assay listed under Homo sapiens, 24.8%; in [7] it was 2.66%; in assay [8] it was 7.32%; in [9], -4.55%.
Regarding `O=S(=O)(NCC1(O)CCOc2ccccc21)c1ccc(Br)s1` (configuration not stated), the Percent Effect is -7.03% in assay [1]; 2.74% in assay [2]; 6.4% in assay [3]; -1.37% in assay [4]; -3.72% in the assay with Trypanosoma cruzi; -1.82% in [5] (33.3 µM). The results for the Percent Effect (in assay [6]; in the assay filed under Homo sapiens; in assay [9]) were 4.97%, 21.1% and -2.54%, respectively.
For the compound `Cc1ccc(N2CC[C@H]3O[C@@H](C(=O)NCc4ccco4)CC[C@H]32)nn1`, the Percent Effect is -3.84% in assay [1]; 11.7% in assay [2]; -7.1% in assay [4]; 0.487% in the assay with Trypanosoma cruzi; 4.05% in assay [5] (33.3 µM); 34.9% and 42.6% and 44.7% in assay [6]. Also, the Percent Effect in the assay with N/A is 17.7% and 15.6%; in the assay listed under Homo sapiens, 2.02%; in assay [7], 12.1%; in [8], 12.8%; in [9], -1.01%.
As to `O=C(NCCNC(=O)c1scnc1Cl)c1ccccc1`, the Percent Effect in assay [1] was -3.41%; in [2], 16%; in [4], 3.33%; in the assay on Trypanosoma cruzi it was 2.01%; in assay [5] (33.3 µM) it was -0.887%; in assay [6] it was 14.2%. The Percent Effect in the assay listed under Homo sapiens is 9.89%; in assay [7], 7.89%; in [8], 17.9%; in assay [9] it was -5%.
On to `CN(C)[C@H]1CCCCN(C(=O)CCc2csc(N)n2)C1`, for which the Percent Effect in [1] is -6.59%; in [2] it was 2.7%; in assay [4], -1.59%; in the assay with Trypanosoma cruzi, 1.46%; in assay [5] (30 µM), 2.7%; in assay [5] (33.3 µM) it was -0.35%. The Percent Effect in assay [6] was 9.76%; in the assay filed under Homo sapiens, -5.61%; in assay [7] it was 3.72%; in [8], 7.32%; in [9] it was 0.286%.
